Anthrax LT inh: anthrax lethal toxin internalization inhibition; 0.67% of 70,000 active; AID 912; Potency, µM (series often up to 40 µM), hits mostly inhibitors; Cells, anthrax lethal toxin internalization, FRET ratio (460/530); note: nearly all actives have a fitted effect of over 50% in size
AmpC det inh: blocks E. coli AmpC beta-lactamase in presence of detergent | AID 584 | purified AmpC, nitrocefin hydrolysis with detergent | P00811 | 0.09% of 71,000 active | Potency, µM (highest dose often 28.7 µM); active = well fitted curve in the direction sought with a large enough effect; inconclusive = small, poorly fitted or top-dose-only effect
Target sequence (P00811 whole entry, looked up): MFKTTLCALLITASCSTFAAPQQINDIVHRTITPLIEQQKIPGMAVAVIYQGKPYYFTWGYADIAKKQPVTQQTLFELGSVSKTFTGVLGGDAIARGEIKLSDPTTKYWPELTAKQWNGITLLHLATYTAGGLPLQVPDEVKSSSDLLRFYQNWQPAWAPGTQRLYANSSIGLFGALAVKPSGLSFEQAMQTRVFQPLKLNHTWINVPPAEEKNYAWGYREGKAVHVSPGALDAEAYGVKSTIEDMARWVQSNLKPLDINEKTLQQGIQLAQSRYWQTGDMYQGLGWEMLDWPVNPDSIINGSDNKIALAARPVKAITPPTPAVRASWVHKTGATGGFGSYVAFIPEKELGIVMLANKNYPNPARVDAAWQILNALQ
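E. coli AmpC (5.3 nM) in 20 mM phosphate pH 7.0 with 0.01% Triton X-100, preincubated 15 min RT with compound; nitrocefin (2 uL of 800 uM stock) hydrolysis followed by 480 nm absorbance every 20 s over 4 min.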
AmpC nodet inh: blocks E. coli AmpC beta-lactamase in absence of detergent; P00811; AmpC nitrocefin hydrolysis, absorbance 480 nm, no detergent; AID 585; 1.8% of 71,000 active; Potency, µM (highest dose often 28.7 µM)
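AmpC, 20 mM phosphate pH 7.0; 15 min cpd preinc, RT; start with nitrocefin (800 uM stock); A480 kinetic read, 20 s intervals, 4 min. No-enzyme wells = negative control.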
Prx2 Sm inh: inhibitors of Schistosoma mansoni peroxiredoxin 2 | S. mansoni Prx2 activity coupled to TGR/GSH (TGR is thioredoxin glutathione reductase), NADPH fluorescence loss, qHTS | Potency, µM | 0.07% of 65,000 active | AID 448
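qHTS, coupled TGR/Prx2 format; 15 min compound preincubation at RT; reaction started with H2O2 (2.5 mM aliquot); kinetic NADPH fluorescence decrease, ex 365/em 450 nm.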
Of the large screens only hits and unclear results are named; the others gave an inactive call; [ ] = another dose, or the depositor's remark. Only some compounds are listed: those with a hit (about 2.4% of all), similar ones and a draw of the others. Unless noted, calls come from the whole dose curve.

Cc1cccc(-c2nc3ccccc3c3nncn23)c1	none (no result: Prx2 Sm inh)
O=C(CSc1nnc(Cc2cc(=O)[nH]c(=O)[nH]2)n1-c1ccccc1)N1CCCCC1	AmpC nodet inh 3.2µM[single pt active]
C[N+](C)(C)CCC(=O)c1cccc2ccccc12	Anthrax LT inh 25µM
CCOc1ccc(S(=O)(=O)n2c(C)nc3ccccc32)cc1	AmpC nodet inh 4µM[single pt active]
COc1ccc(OC)c(NC(=O)c2nnn(CCc3ccccc3)c2N)c1	AmpC nodet inh 4µM[single pt active]
Cc1cc(NC(=O)c2noc3c2CCc2ccccc2-3)n(-c2ccccc2)n1	AmpC nodet inh 2.51µM[single pt active]
Fc1ccc(C2CC(c3ccccc3)Nc3ncnn32)cc1 (stereo not drawn)	AmpC nodet inh 4µM[single pt active]
CCOc1ccc(C(=O)c2ccc(OCC)c(N)c2)cc1N	Anthrax LT inh 10µM (no result: Prx2 Sm inh)
COc1cccc(C(=O)Nc2cccc(-c3nnc(-c4ccccc4)o3)c2)c1	Anthrax LT inh 2µM (no result: Prx2 Sm inh)
CCOC(=O)c1c(NC(=O)c2noc3c2CCCC3)sc(C)c1C	none
O=C(NCc1ccc(Cl)cc1)c1cc(-c2cccs2)on1	AmpC nodet inh 7.9µM
CCOC(=O)N1CCN(c2c(NCc3ccccc3OC)c(=O)c2=O)CC1	Anthrax LT inh inconclusive, AmpC nodet inh 4µM[single pt active]
CC1CCC(NC(=O)c2cc3c(=O)n(C)c4ccccc4c3n2C)CC1 (stereo not drawn)	AmpC nodet inh 3.98µM[single pt active]
CCN(CC)C(=O)N[C@H]1C[C@H]2c3cccc4[nH]cc(c34)C[C@@H]2N(C)C1	none
COc1cccc(-c2nn(C)c3sc(C(=O)N4CCN(c5ccccn5)CC4)cc23)c1	Anthrax LT inh 10µM
COc1ccc(C2CC(c3cccc(C)c3)n3ncnc3N2)cc1 (stereo not drawn)	AmpC nodet inh 4µM[single pt active]
CCCN(CCC)CCNC(=O)CS(=O)Cc1nc(-c2ccc(C)cc2)oc1C (stereo not drawn)	none
COc1ccc(OC)c(NC(=O)Nc2nnc(N3CCC(C)CC3)s2)c1	Anthrax LT inh inconclusive, AmpC nodet inh 4µM[single pt active]
O=C(Cn1c(NCCCO)nc2ccccc21)c1cccs1	AmpC nodet inh 3.2µM[single pt active]
Cn1c(C(=O)N2CCN(c3ncccn3)CC2)cc2c(=O)n(C)c3ccccc3c21	none
COc1cccc(-c2cnc(NCc3cc(Cl)ccc3O)n2C)c1	Anthrax LT inh inconclusive, AmpC nodet inh 13µM
COc1ccc(-n2c(Cc3cc(=O)[nH]c(=O)[nH]3)nnc2SCC(=O)N2CCC(C)CC2)cc1	AmpC nodet inh 4µM[single pt active]
COc1cccc(OCc2nc3ccccc3[nH]2)c1	AmpC nodet inh 3.98µM[single pt active]
O=S(=O)(Cl)c1ccccc1	none (no result: Prx2 Sm inh)
CC(=O)N1[C@H](Cc2ccccc2)C=C[C@]1(C)C(=O)O	none (no result: Prx2 Sm inh)
Oc1ccc2c3c1O[C@H]1c4c(c5ccccc5n4Cc4ccccc4)C[C@]4(O)[C@H](C2)N(CC2CC2)CC[C@@]314	Anthrax LT inh 25.1µM
Oc1ccc2c3c1O[C@H]1c4[nH]c5ccccc5c4C[C@]4(O)[C@H](C2)N(CC2CC2)CC[C@@]314	Anthrax LT inh inconclusive
COc1cc(C2C(C(=O)OC(C)C)=C(C)Nc3ncnn32)cc(OC)c1OC (stereo not drawn)	AmpC nodet inh 4µM[single pt active]
COc1ccc(C2CC(=O)c3cnc(NC(=O)c4ccccc4)nc3C2)cc1OC (stereo not drawn)	AmpC nodet inh 4µM[single pt active]
CCc1ccc(Cn2nnc(C(=O)Nc3ccc(OC)cc3OC)c2N)cc1	AmpC nodet inh 4µM[single pt active]
CC(C)(C)NC(=O)C1CCCN(S(=O)(=O)c2cccc3cccnc23)C1 (stereo not drawn)	AmpC nodet inh 3.98µM[single pt active]
Clc1ccc(OCc2nn3c(C4CCCCC4)nnc3s2)c(Cl)c1	none
OC(COc1ccc(Cl)cc1)CN1CCCCC1 (stereo not drawn)	none
O=C(NCCCN1CCN(c2ccccc2F)CC1)C1CCCN(S(=O)(=O)c2cnc[nH]2)C1 (stereo not drawn)	AmpC nodet inh 4µM[single pt active] (no result: Prx2 Sm inh)
Nc1ncn([C@@H]2O[C@@H](CO)[C@@H](O)[C@H]2O)c(=O)n1	none
O=C(NCCc1c[nH]c2ccccc12)c1ccc(S(=O)(=O)NCc2ccco2)cc1	AmpC nodet inh 16µM
O=C(NCCN1CCc2ccccc2C1)Nc1ccc(F)cc1	Anthrax LT inh inconclusive, AmpC nodet inh 3.98µM[single pt active]
CC(=O)Nc1ccccc1C=C1c2ccccc2-c2ccccc21	Anthrax LT inh inconclusive
Cn1nc(-c2ccc(Cl)cc2)c2cc(C(=O)N3CCCC3)sc21	Anthrax LT inh inconclusive
Cn1c(C(=O)NCCN2CCc3ccccc3C2)cc2c(=O)n(C)c3ccccc3c21	Anthrax LT inh 7.94µM
CCn1cc(C(=O)NCCCN2CC(C)CC(C)C2)c(=O)c2cc(S(=O)(=O)N(C)C)ccc21 (stereo not drawn)	AmpC nodet inh 3.2µM[single pt active]
O=C(Oc1cccc(-n2cnnn2)c1)c1sc2ccccc2c1Cl	AmpC nodet inh 12.6µM[single pt active]
Cc1cccc(C2CC(c3ccccc3)Nc3ncnn32)c1 (stereo not drawn)	AmpC nodet inh 4µM[single pt active]
COc1cccc(-c2nn(C)c3sc(C(=O)N4CCOCC4)cc23)c1	none
O=[N+]([O-])c1ccc2c(N=Nc3ccc4ccccc4c3O)c(O)cc(S(=O)(=O)O)c2c1	Anthrax LT inh inconclusive
O=C(Nc1nc(-c2ccc(S(=O)(=O)N3CCCC3)cc2)cs1)c1ccco1	none (no result: Anthrax LT inh)
CCOC(=O)N1CCN(c2c(NCc3cccs3)c(=O)c2=O)CC1	AmpC nodet inh 4µM[single pt active]
O=C(N1CCOCC1)N1CCN(c2ccccc2F)CC1	AmpC nodet inh 4µM[single pt active]
CCCn1c(-c2ccc(F)cc2)nc2c(N3CCN(C)CC3)nc(C)nc21	none (no result: Prx2 Sm inh)
CC(=O)OCC1=C(C(=O)[O-])N2C(=O)[C@@H](NC(=O)CCC[C@@H](N)C(=O)[O-])[C@@H]2SC1.[Zn+2]	none
Cn1c(-c2cccc(Br)c2)cnc1NCc1cccnc1	none
COc1cccc(-n2c(Cc3cc(=O)[nH]c(=O)[nH]3)nnc2SCC(=O)N2CCCC2)c1	none
O=c1cc(-c2cccc(O)c2)oc2c(O)c(O)ccc12	Anthrax LT inh inconclusive, AmpC nodet inh inconclusive
c1ccc(CCNc2ccc3nncn3n2)cc1	AmpC nodet inh 3.2µM[single pt active]
COc1ccccc1CNc1nc(-c2cccc(NS(C)(=O)=O)c2)nc2ccccc12	Anthrax LT inh 12.6µM
CCN1C(=O)[C@H]2[C@H]3[C@H](O)[C@H](O)C/C(=N/OC[C@@H](O)COCc4ccco4)[C@H]3CC[C@@H]2C1=O	none (no result: AmpC det inh, AmpC nodet inh, Prx2 Sm inh)
O=C(O)[C@@H]1CCCN1	Anthrax LT inh inconclusive
COc1cc(NS(=O)(=O)c2ccc(NC(=O)COc3ccccc3C)cc2)nc(OC)n1	AmpC nodet inh 13µM[single pt active]
CCCCCC[C@H]1C(=O)O[C@@H](C)[C@H](NC(=O)c2cccc(NC=O)c2O)C(=O)O[C@@H](C)[C@@H]1OC(=O)CC(C)C	Anthrax LT inh inconclusive
c1ccc(C(CN2CCOCC2)c2ccccc2)cc1	none
